Source: PubChem BioAssay
This excerpt belongs to a sample that is enriched for hits.
VACV Venus inh: vaccinia inhibition (Venus reporter). Vaccinia virus Venus reporter expression, fluorescence. Potency, µM (doses to about 36.5 µM), for inactives: at the highest dose activity change, negative = inhibition, actives largely listed as inhibitors. 0.46% of 330,000 active; calls by dose curve; tested in A549 cells; also: potency is read from the fitted curve at half-maximal effect; % is scaled to controls: 0 for no effect and ±100 for the full control effect; nearly all actives have a fitted effect of over 30% in size
MARV entry inh: inhibitors of Marburg virus binding or cell entry. Marburg virus pseudotyped entry inhibition, cell reporter. Potency, µM (top dose mostly 37.8 µM), for inactives: at the highest dose activity change, negative = inhibition, usual class: inhibitors. 1.8% of 300,000 active. AID 540276; calls by dose curve; tested in HEK293 cells; also: potency is read from the fitted curve at half-maximal effect; % is scaled to controls: 0 for no effect and ±100 for the full control effect
Vaccinia mCherry: vaccinia inhibition (mCherry reporter). Vaccinia virus mCherry reporter infection, fluorescence. Potency, µM (series often up to 36.5 µM), for the others: top-dose activity change, negative = inhibition, actives largely listed as inhibitors. 0.63% of 310,000 active; calls by dose curve; tested in A549 cells; also: potency is read from the fitted curve at half-maximal effect; % is scaled to controls: 0 for no effect and ±100 for the full control effect; nearly all actives have a fitted effect of over 35% in size
LASV entry inh: blocks Lassa virus binding to or entry into cells; 1.2% of 300,000 active; Potency, µM (top dose mostly 37.9 µM), inactives show at the top dose activity change, negative = inhibition, usual class: inhibitors; Lassa virus pseudotype entry inhibition, cell reporter; calls by dose curve; tested in HEK293 cells; also: potency is read from the fitted curve at half-maximal effect; % is scaled to controls: 0 for no effect and ±100 for the full control effect; nearly all actives have a fitted effect of over 50% in size
Cycloheximide cs: affects cycloheximide protein synthesis inhibition readout, counter-screen; cell reporter, cycloheximide protein synthesis inhibition counterscreen; max response, %; 12% of 300,000 active; AID 2314; in the data active = max response mostly above about 13%, no sharp cut-off; inactive = mostly below about 14%; also: read at 38.3 µM for the half of the compounds with a filed dose; 0% is about no effect
Shiga toxin inh: inhibitors of Shiga toxin in Vero cells | Vero cells, Shiga toxin protein synthesis inhibition reporter | inhibition, % at 38.7 µM | 9.2% of 290,000 active; in the data active = inhibition mostly above about 28%, no sharp cut-off; inactive = mostly below about 43%; also: 0% is about no effect
* = called active by the depositor; i = inactive; ? = inconclusive; / = not tested or not shown; [ ] = another dose, or the depositor's remark.

SMILES	VACV Venus inh	MARV entry inh	Vaccinia mCherry	LASV entry inh	Cycloheximide cs	Shiga toxin inh
COc1cccc(NC(=O)Nc2ccccc2C(N)=O)c1	-8%	?	i	11%[46.1 µM]	27*	35
O=C(NCCOc1ccccc1)C(=O)c1c[nH]c2ccccc12	/	/	/	/	20*	44
O=Cc1ccc(OCc2ccc3c(c2)OCO3)cc1	/	/	/	/	35*	/
CC1CCCCN1C(=O)C1CCN(c2nc(-c3ccccc3)nc3c2CCC3)CC1 (configuration not stated)	/	/	/	/	4	5
COC(=O)CCN(C(=O)c1c(C)oc2ncnc(N3CCOCC3)c12)c1ccccc1	-5%	/	-14%	?	/	/
S=C(c1ccc(N2CCCC2)cc1)N1CCCCC1	-12%	-3%	-1%	?	52*	112*
Cc1cccc(NC(=O)CN2C(=O)COc3ccc(Cl)cc32)c1C	8%	0%	2%	/	-2	-5
CCOC(=O)C1CCCN(C(=O)/C=C/c2ccc(Cl)cc2)C1 (configuration not stated)	/	2%	/	?	-1	1
O=C(N=Nc1c(O)[nH]c2ccccc12)c1cccs1	-20%	?	i	?	39*	107*
Cc1onc(-c2ccccc2Cl)c1C(=O)Nc1ncn[nH]1	-15%	22%	i	?	-1	23
COc1ccc(-n2nc(C(=O)NCC(=O)N3CCCC(C)C3)c3ccccc3c2=O)cc1 (configuration not stated)	-19%	?	-14%	/	18*	39
CC(Oc1ccc(Br)cc1)C(=O)Nc1nc(-c2ccccn2)cs1 (configuration not stated)	?	?	13µM*	?	-3	6
Cc1ccc(NS(=O)(=O)c2cccc(C(=O)N/N=C/c3ccc4c(c3)OCCO4)c2)c(C)c1	-15%	-4%	-23%	4%	14*	30
O=S(=O)(Nc1ccc(Cl)cn1)c1ccccc1	-11%	-9%[46.1 µM]	i	19%	-4	-14
COc1cc(OC)c(NC(=O)C(C)n2c(=O)cc(-c3ccccc3)c3c(C)nn(C)c32)cc1Cl (configuration not stated)	-12%	/	-14%	-17%[46.1 µM]	/	/
NC(=S)N/N=C/c1c[nH]c2ccccc12	/	/	/	/	6	38
Cc1cc(C)n(-c2cccc(C(=O)NCC3Cc4cccc(-c5cccnc5)c4O3)c2)n1 (configuration not stated)	-24%	/	i	/	/	/
CN1CCN(C(=O)c2cn(-c3ccccc3)nc2-c2cccs2)CC1	/	/	/	/	8	-23
COc1ccc(CCC(=O)NCc2nc3cccnc3n2Cc2ccc(OC)cc2)cc1	-7%	/	-16%	-2%[46.1 µM]	/	/
CCCCN(Cc1cc2ccccc2[nH]c1=O)C(=O)c1cccc(Cl)c1	-24%	-20%[46.1 µM]	-2%	-10%[46.1 µM]	/	/
CC(C)(C)OC(=O)N/N=C\c1ccc([N+](=O)[O-])s1	?	14%[46.1 µM]	-12%	22%[46.1 µM]	58*	81*
COc1ccc(NC(=O)c2ccc(N3C(=O)C4CC=C(C)CC4C3=O)cc2)c(OC)c1 (configuration not stated)	/	/	/	/	-2	-15
COc1cccc(-c2nc(COc3ccc(Cl)cc3Cl)no2)c1	/	2%	/	/	14*	14
CCOC(=O)c1ccccc1NC(=O)CN1C(=O)CC(c2ccccc2)Sc2ccccc21 (configuration not stated)	-16%	-22%[46.1 µM]	-7%	/	/	/
CCOc1ccc(NC(=O)CC2C(=O)N(c3ccc(OC)cc3)C(=O)N2CCc2cccs2)cc1 (configuration not stated)	-10%	?	-17%	7.3µM*	-7	-6
SMILES	VACV Venus inh	MARV entry inh	Vaccinia mCherry	LASV entry inh	Cycloheximide cs	Shiga toxin inh
C/C(N)=C(/C#N)C(=O)COC(=O)C1CCC(C(C)(C)C)CC1 (configuration not stated)	-20%	-2%	-21%	?	16*	56*
CCc1cccc(-n2nnc(-c3nc(-c4cccs4)no3)c2N)c1	-4%[7.34 µM]	/	-10%[7.34 µM]	0%[46.1 µM]	/	/
Cc1cccc(OCCSc2nc3ccccc3n2CC(=O)N2CCOCC2)c1C	-11%	3%[46.1 µM]	-11%	-5%[46.1 µM]	/	/
Nc1c(C(=O)NC2CCCC2)c2nc3ccccc3nc2n1/N=C/c1cccnc1	-13%	7%[46.1 µM]	4%	6%	/	/
CC(C)(C)OC(=O)N/N=C\c1ccc(OC(=O)c2ccco2)cc1	-2%	?	-6%	?	38*	79*
CCC(C)C(=O)Nc1ccc(OC)cc1[N+](=O)[O-] (configuration not stated)	-8%	4%	-5%	8%	-2	-12
Cc1cc(Cl)c(S(=O)(=O)N2CCN(c3ccc(F)cc3)CC2)cc1OCC(=O)NC1CCCCC1	/	10µM*	/	?	-3	-12
COc1cc(C(=O)Nc2ccc(N3CCOCC3)cc2)ccc1OCc1c(C)noc1C	-25%	18%	-19%	-16%	-1	20
O=C(COC(=O)c1cccnc1Cl)c1cccc(Cl)c1	/	2%	/	12%	34*	39*
COC(=O)c1cccc(NC(=O)Nc2ccccc2OC)c1	11%	?	i	2%	23*	43*
CCOC(=O)COn1c(-c2cccc(Cl)c2)nc2ccc([N+](=O)[O-])cc21	-4%	2%	i	18%	76*	63*
Cc1cc(C)nc(N/N=C/c2ccc3c(c2)OCCO3)n1	-3%	-3%[46.1 µM]	i	-10%[46.1 µM]	25*	59*
COc1ccc(Cl)cc1-c1nc(-c2ccc(Br)o2)no1	-15%	2%	i	/	1	-4
COc1cc(C(=O)N/N=C(\C)c2ccc(NC(=O)Cc3ccccc3)cc2)ccc1O	/	/	/	/	39*	45*
C=CCNc1nc(-c2ccc([N+](=O)[O-])cc2)cs1	-23%	?	?	-1%	56*	63*
COC[C@@H](O)[C@@H](OC)[C@H](OC)[C@H](Cc1c(OC)cc(OC)cc1OC)OC	/	-4%[14.2 µM]	/	/	/	/
CCCS(=O)(=O)N1CCCC(c2nc(-c3ccc(OC)cc3)no2)C1 (configuration not stated)	-13%	5%	-18%	-13%	17	12
CCOc1ccc(C(=O)Nc2cccc(-c3nc4cccnc4o3)c2)cc1Cl	/	8%	/	26µM*	-4	-6
CCc1ccc(-n2cc(-c3ccc([N+](=O)[O-])cc3)[nH]c2=S)cc1	-16%	11%	i	-14%	13	8
CCCCNC(=O)O[C@H]1C[C@@H]2CCN3C(=O)CCC(C)(C)[C@H](C1)[C@H]23	-13%	/	i	/	-3	13
CCCC(=O)Nc1ccc(NC(=O)c2cccs2)cn1	-9%	?	-8%	11%	19*	98*
CN=c1scc(C)n1/N=C/c1ccc(O)c(O)c1O	7%	?	-14%	1%	-11	-15
O=C(O)C1C2C=CC(C2)C1C(=O)NCCC1=CCCCC1 (configuration not stated)	-3%	4%	-12%	21%	-1	12
O=C(Nc1cccc(S(=O)(=O)N2CCCCC2)c1)c1ccc2ccccc2n1	-16%	-22%	-26%	-26%	25*	-21
Cc1ccc(-c2nnn(CCC(=O)N3CCCCC3C)n2)cc1 (configuration not stated)	-19%	7%	-8%	13%	17*	73*
Cc1ccc(O)c(NC(=S)NC(=O)/C=C/c2ccccc2)c1	/	/	/	/	5	7
